The source made the active and inactive calls. How the source made its calls: active means hit-call score of the fitted dose curve at least 0.9, where 1 is the maximum; inactive means score below 0.9.
What was measured:
Conditions in all cases: mRNA level, 48 h; actives raise or lower the signal
[1] = read-out: growth arrest and DNA damage 45 (GADD45G), GADD45G (gene 10912); experiment: LTEA_HepaRG_GADD45G: Life Technologies and Expression Analysis (LTEA) Assay for growth arrest and DNA damage 45 (GADD45G) using HepaRG (AID 2283499)
Method in brief: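 HepaRG, 48 h exposure, top 100 uM, half-log 8-point series, 0.5% DMSO vehicle, duplicates. Readout: GADD45G transcript by qRT-PCR (Fluidigm array), housekeeping-normalised (ACTB/GAPDH/POLR2A). Bidirectional curve fit vs DMSO baseline.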

[2] = read-out: Glutamate-cysteine ligase regulatory (GCLM), GCLM (gene 2730); experiment: LTEA_HepaRG_GCLM: Life Technologies and Expression Analysis (LTEA) Assay for Glutamate-cysteine ligase regulatory (GCLM) using HepaRG (AID 2283500)
Method in brief: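 Endpoint is GCLM transcript level by qRT-PCR, normalized to three housekeeping genes, after 48 h chemical exposure of human HepaRG cells (0.5% DMSO vehicle, top 100 uM, half-log dilutions). Fitting was bidirectional relative to DMSO.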

[3] = read-out: Glutathione S-transferase M3 (GSTM3), GSTM3 (gene 2947); experiment: LTEA_HepaRG_GSTM3: Life Technologies and Expression Analysis (LTEA) Assay for Glutathione S-transferase M3 (GSTM3) using HepaRG (AID 2283501)
Method in brief: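 qRT-PCR read-out of GSTM3 transcript, normalized to three housekeeping genes, from human HepaRG cells after 48 h chemical exposure. Eight-point half-log series, top 100 uM, 0.5% DMSO vehicle; gain or loss fitted relative to DMSO baseline.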

[4] = read-out: Heat shock 70 kDa protein 1 (HSPA1A), gene 3303; experiment: LTEA_HepaRG_HSPA1A: Life Technologies and Expression Analysis (LTEA) Assay for Heat shock 70 kDa protein 1 (HSPA1A) using HepaRG (AID 2283502)
Method in brief: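 Cells were plated and cultured for 48 h, then switched to serum-free induction medium. Chemicals were added at eight half-log concentrations up to 100 uM for 48 h. RNA was then isolated and HSPA1A measured by qRT-PCR with bidirectional curve fitting against DMSO.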

[5] = read-out: 3-Hydroxy-3-Methylglutaryl-CoA Synthase 2 (HMGCS2), HMGCS2 (gene 3158); experiment: LTEA_HepaRG_HMGCS2: Life Technologies and Expression Analysis (LTEA) Assay for 3-Hydroxy-3-Methylglutaryl-CoA Synthase 2 (HMGCS2) using HepaRG (AID 2283504)
Method in brief: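 qRT-PCR read-out of HMGCS2 transcript, normalised to three housekeeping genes, in HepaRG cells after 48 h chemical exposure. Eight-point curves from 100 uM, half-log dilutions, 0.5% DMSO vehicle; gain or loss fitted relative to DMSO baseline.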

HGF (gene 3082) = experiment: LTEA_HepaRG_HGF: Life Technologies and Expression Analysis (LTEA) Assay for Hepatocyte Growth Facto (HGF) using HepaRG (AID 2283505)
Method in brief: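 HepaRG, 48 h dosing, 8-pt half-log series from 100 uM in 0.5% DMSO, duplicates. Readout: TaqMan qRT-PCR of HGF mRNA, housekeeping-normalized; bidirectional curve fit vs DMSO baseline.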

[6] = read-out: Insulin Like Growth Factor 1 (IGF1), IGF1 (gene 3479); experiment: LTEA_HepaRG_IGF1: Life Technologies and Expression Analysis (LTEA) Assay for Insulin Like Growth Factor 1 (IGF1) using HepaRG (AID 2283506)
Method in brief: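 Cells are thawed, plated and cultured 48 h, then exposed in duplicate to chemical (highest 100 uM, half-log steps, 0.5% DMSO) for another 48 h. Total RNA is analysed by Fluidigm qRT-PCR for IGF1 expression relative to vehicle.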

[7] = read-out: Intercellular Adhesion Molecule 1 (ICAM1), ICAM1 (gene 3383); experiment: LTEA_HepaRG_ICAM1: Life Technologies and Expression Analysis (LTEA) Assay for Intercellular Adhesion Molecule 1 (ICAM1) using HepaRG (AID 2283507)
Method in brief: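 HepaRG, 48 h exposure, 8-pt half-log series from 100 uM, 0.5% DMSO vehicle, duplicates. Readout: TaqMan qRT-PCR mRNA, housekeeping-normalized (ACTB/GAPDH/POLR2A). Bidirectional curve fit vs DMSO baseline.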

[8] = read-out: Insulin-like growth factor-binding protein 1 (IGFBP1), IGFBP1 (gene 3484); experiment: LTEA_HepaRG_IGFBP1: Life Technologies and Expression Analysis (LTEA) Assay for Insulin-like growth factor-binding protein 1 (IGFBP1) using HepaRG (AID 2283508)
Method in brief: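 qRT-PCR mRNA read-out (TaqMan, Fluidigm array), normalised to three housekeeping genes; HepaRG cells, 48 h exposure, 8-pt half-log series from 100 uM, 0.5% DMSO vehicle; bidirectional curve fit vs DMSO baseline.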

[9] = read-out: Interleukin 6 (IL6), IL6 (gene 3569); experiment: LTEA_HepaRG_IL6: Life Technologies and Expression Analysis (LTEA) Assay for Interleukin 6 (IL6) using HepaRG (AID 2283509)
Method in brief: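 qRT-PCR read-out of IL6 transcript, normalized to three housekeeping genes, after 48 h chemical exposure of HepaRG cells; 8-point half-log series, top 100 uM, 0.5% DMSO vehicle. Bidirectional curve fitting against DMSO baseline.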

[10] = read-out: Interleukin 6 Receptor (IL6R), IL6R (gene 3570); experiment: LTEA_HepaRG_IL6R: Life Technologies and Expression Analysis (LTEA) Assay for Interleukin 6 Receptor (IL6R) using HepaRG (AID 2283510)
Method in brief: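 Cells were thawed, plated and cultured 48 h, then medium was changed to serum-free induction medium. Chemicals were added in duplicate (100 uM top, half-log steps, 0.5% DMSO) for 48 h. Lysates were analyzed by qRT-PCR for IL6R expression.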

[11] = read-out: Potassium channel subfamily K member 1 (KCNK1), KCNK1 (gene 3775); experiment: LTEA_HepaRG_KCNK1: Life Technologies and Expression Analysis (LTEA) Assay for Potassium channel subfamily K member 1 (KCNK1) using HepaRG (AID 2283511)
Method in brief: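 HepaRG, 48 h exposure, 8-pt half-log series top 100 uM, 0.5% DMSO vehicle, duplicates. Readout: KCNK1 transcript by qRT-PCR (Fluidigm array), housekeeping-normalized; bidirectional curve fit relative to DMSO baseline.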

[12] = read-out: Keratin 19 (KRT19), KRT19 (gene 3880); experiment: LTEA_HepaRG_KRT19: Life Technologies and Expression Analysis (LTEA) Assay for Keratin 19 (KRT19) using HepaRG (AID 2283512)
Method in brief: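 HepaRG, 48 h chemical exposure, 8-pt half-log CRC from 100 uM, 0.5% DMSO vehicle, duplicates. Readout: TaqMan qRT-PCR of KRT19 mRNA, housekeeping-normalized (ACTB/GAPDH/POLR2A). Bidirectional fit vs DMSO baseline.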

[13] = read-out: JUN Transcription Factor, JUN (gene 3725); experiment: LTEA_HepaRG_JUN: Life Technologies and Expression Analysis (LTEA) Assay for JUN Transcription Factor using HepaRG (AID 2283513)
Method in brief: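 Read-out is JUN transcript level by TaqMan qRT-PCR, normalized to ACTB, GAPDH and POLR2A, after 48 h chemical treatment of HepaRG cells. Concentration-response spanned eight half-log points up to 100 uM in 0.5% DMSO.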

[14] = read-out: Lipase C (LIPC), LIPC (gene 3990); experiment: LTEA_HepaRG_LIPC: Life Technologies and Expression Analysis (LTEA) Assay for Lipase C (LIPC) using HepaRG (AID 2283514)
Method in brief: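 HepaRG, 48 h exposure, 8-pt half-log series from 100 uM in 0.5% DMSO, duplicates. Readout: LIPC mRNA by Fluidigm qRT-PCR, housekeeping-normalized (ACTB/GAPDH/POLR2A). Gain or loss fitted bidirectionally against DMSO baseline.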

[15] = read-out: Lipoprotein lipase (LPL), LPL (gene 4023); experiment: LTEA_HepaRG_LPL: Life Technologies and Expression Analysis (LTEA) Assay for Lipoprotein lipase (LPL) using HepaRG (AID 2283515)
Method in brief: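 HepaRG, 48 h exposure, 8-pt half-log dilutions from 100 uM, 0.5% DMSO vehicle, duplicates; qRT-PCR (Fluidigm array) of LPL mRNA vs housekeeping genes; bidirectional curve fit relative to DMSO baseline.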

[16] = read-out: MicroRNA 122 (MIR122), gene 406906; experiment: LTEA_HepaRG_MIR122: Life Technologies and Expression Analysis (LTEA) Assay for MicroRNA 122 (MIR122) using HepaRG (AID 2283516); further: the transcript read is the microRNA miR-122
Method in brief: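 Human liver HepaRG cultures receive test chemicals for 48 h at eight half-log concentrations from 100 uM. Expression is quantified by qRT-PCR with ACTB/GAPDH/POLR2A normalization and fitted bidirectionally against 0.5% DMSO.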

[17] = read-out: matrix metalloproteinase-10 (MMP10), MMP10 (gene 4319); experiment: LTEA_HepaRG_MMP10: Life Technologies and Expression Analysis (LTEA) Assay for matrix metalloproteinase-10 (MMP10) using HepaRG (AID 2283517)
Method in brief: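 Transcript levels come from Fluidigm qRT-PCR normalized to three housekeeping genes, with curves fitted bidirectionally against 0.5% DMSO. Human HepaRG cells were dosed for 48 hours at concentrations up to 100 uM.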

MYC, MYC (gene 4609) = experiment: LTEA_HepaRG_MYC: Life Technologies and Expression Analysis (LTEA) Assay for MYC using HepaRG (AID 2283518)
Method in brief: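 qRT-PCR read-out of MYC transcript (Fluidigm TaqMan, housekeeping-normalized) after 48 h chemical exposure of HepaRG cells; eight concentrations, top 100 uM, half-log steps. Bidirectional curve fitting against 0.5% DMSO vehicle baseline.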

[18] = read-out: Hypoxia-inducible factor 1-alpha (Homo sapiens) (UniProt Q16665); experiment: LTEA_HepaRG_HIF1A: Life Technologies and Expression Analysis (LTEA) Assay for Hypoxia-inducible factor 1 (HIF1A) Trancription factor using HepaRG (AID 2283503)
Method in brief: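 HIF1A transcript level read by qRT-PCR (ACTB, GAPDH, POLR2A normalization) after 48 h chemical exposure of HepaRG cultures. Eight half-log concentrations, top 100 uM, 0.5% DMSO vehicle, duplicates; bidirectional curve fit against DMSO baseline.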

Measured: AC50

Hypoxia-inducible factor 1-alpha (Homo sapiens), sequence (Q16665 whole entry, looked up): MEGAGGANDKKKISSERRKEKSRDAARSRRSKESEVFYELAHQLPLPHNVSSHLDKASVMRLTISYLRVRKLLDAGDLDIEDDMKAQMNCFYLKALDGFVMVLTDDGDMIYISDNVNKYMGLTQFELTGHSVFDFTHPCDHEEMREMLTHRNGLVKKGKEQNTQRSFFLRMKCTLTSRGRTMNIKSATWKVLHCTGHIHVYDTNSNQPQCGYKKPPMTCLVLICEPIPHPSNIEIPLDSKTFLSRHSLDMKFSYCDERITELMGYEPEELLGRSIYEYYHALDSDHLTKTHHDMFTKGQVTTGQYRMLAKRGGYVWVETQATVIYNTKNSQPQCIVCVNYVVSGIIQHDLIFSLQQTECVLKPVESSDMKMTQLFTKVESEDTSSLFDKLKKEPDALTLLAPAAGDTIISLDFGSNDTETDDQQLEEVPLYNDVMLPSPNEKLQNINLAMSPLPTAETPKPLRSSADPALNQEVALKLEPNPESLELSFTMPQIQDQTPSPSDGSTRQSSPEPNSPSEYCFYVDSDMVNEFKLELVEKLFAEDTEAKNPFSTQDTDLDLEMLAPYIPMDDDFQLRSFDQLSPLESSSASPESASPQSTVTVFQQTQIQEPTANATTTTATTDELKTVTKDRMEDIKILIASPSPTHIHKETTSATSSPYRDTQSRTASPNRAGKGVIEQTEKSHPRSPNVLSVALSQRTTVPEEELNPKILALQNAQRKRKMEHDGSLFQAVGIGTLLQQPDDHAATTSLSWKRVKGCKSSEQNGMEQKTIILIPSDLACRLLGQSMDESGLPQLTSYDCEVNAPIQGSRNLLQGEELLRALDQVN

Cc1cccc(Nc2cc(Cl)nc(SCC(=O)O)n2)c1C
active: [5] 6.99 µM
not listed: [18]
inactive: all other assays above

Nc1ccc(S(=O)(=O)c2ccc(N)cc2)cc1
not listed: [18]
inactive: all other assays above

CNCc1cc(F)ccc1Oc1ccc(Cl)c(Cl)c1
active: [4] 78.4 µM | [5] 88.6 µM | HGF (gene 3082) 86.6 µM | [6] 89.4 µM | [7] 79.2 µM | [8] 73.5 µM | [9] 95.4 µM | [13] 80.5 µM | [16] 81.8 µM | [17] 91.2 µM | MYC, MYC (gene 4609) 78.9 µM
inactive: [1] | [2] | [3] | [18] | [10] | [12] | [14] | [15]

COc1ccc2c(c1)c(CC(=O)O)c(C)n2C(=O)c1ccc(Cl)cc1
not listed: [18]
inactive: all other assays above

C1CCC(SSC2CCCCC2)CC1
not listed: [18]
inactive: all other assays above

Cc1ccc(C)c(O)c1C
inactive: all assays above

CCCCc1ccc2c(n1)[C@@H](c1ccc(OC)cc1C[C@H](C)C(=O)O)[C@H](C(=O)O)[C@H]2c1ccc2c(c1)OCO2
not listed: [18]
inactive: all other assays above

Clc1cc(Cl)c(Cl)cc1Cl
not listed: [18]
inactive: all other assays above

C[C@]12C=CC(=O)C=C1CC[C@@H]1[C@@H]2C(=O)C[C@@]2(C)[C@H]1CC[C@]2(O)C(=O)CO
not listed: [1] | [13] | MYC, MYC (gene 4609) | [18]
inactive: all other assays above
